# Sampled rows, rich in hits. Any-hit rate of the full collection: about 10%.
# Insulin prom inh – TRM-6 insulin promoter activity inhibition. TRM-6 cells (human fetal islet line), insulin promoter-eGFP reporter, imaging; reporter expression induced with tamoxifen. inhibition, % at 2 µM. 130,000 tested, 0.9% active;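 active = inhibition above the mean plus 3 SD, with well images judged a real hit on visual review, cut at about 60% in these data, passing the limit was not always enough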
# p97 ATPase inh – human p97 ATPase inhibition | recombinant p97 ATPase, Kinase-Glo ATP luminescence, 3 h | AID 1481 | P55072 | 220,000 tested, 0.42% active | inhibition, % at 8 µM; in the data active = inhibition above about 15%;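 note: 0% = DMSO vehicle and 100% = wells lacking enzyme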
# Target sequence (P55072 whole entry, looked up): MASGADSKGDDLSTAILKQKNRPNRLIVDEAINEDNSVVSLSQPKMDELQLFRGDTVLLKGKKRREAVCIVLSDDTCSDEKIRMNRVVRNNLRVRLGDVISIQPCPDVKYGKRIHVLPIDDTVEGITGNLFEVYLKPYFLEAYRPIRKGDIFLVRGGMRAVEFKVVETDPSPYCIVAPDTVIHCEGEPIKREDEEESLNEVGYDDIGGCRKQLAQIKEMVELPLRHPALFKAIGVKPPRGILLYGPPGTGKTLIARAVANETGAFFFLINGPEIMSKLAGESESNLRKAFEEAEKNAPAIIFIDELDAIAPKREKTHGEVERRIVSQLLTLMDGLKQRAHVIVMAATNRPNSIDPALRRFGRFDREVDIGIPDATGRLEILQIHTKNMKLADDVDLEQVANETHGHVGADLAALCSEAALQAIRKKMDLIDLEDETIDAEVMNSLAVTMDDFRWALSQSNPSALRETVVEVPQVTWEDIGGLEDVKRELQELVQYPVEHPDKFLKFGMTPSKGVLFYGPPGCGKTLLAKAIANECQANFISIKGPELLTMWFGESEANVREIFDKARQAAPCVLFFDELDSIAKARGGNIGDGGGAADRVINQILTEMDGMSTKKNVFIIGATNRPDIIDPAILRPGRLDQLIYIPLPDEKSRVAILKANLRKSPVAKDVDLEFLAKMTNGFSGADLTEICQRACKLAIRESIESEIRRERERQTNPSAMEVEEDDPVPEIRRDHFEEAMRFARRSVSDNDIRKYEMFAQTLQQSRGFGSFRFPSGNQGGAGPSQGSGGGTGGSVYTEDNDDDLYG
# ROMK mod – human ROMK K+ channel modulation, primary screen. P48048. Tet-inducible ROMK, thallium flux fluorescence; actives lie on both sides. B-score at 10 µM. AID 1918. 130,000 tested, 2% active;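 active = signal ratio slope over the read window, or its plate-corrected B-score, at least 3 SD from the plate mean, either direction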;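 note: B-score of the F/F0 ratio slope over 7 to 12 s after thallium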
# HCT116 PTEN-null – suppresses growth of cells with PTEN deletion | AID 827 | HCT116 PTEN-null viability, CellTiter-Glo, 60 h; active compounds read low | viability, % at 10 µM | 140,000 tested, 1.2% active;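 active = viability at or below a set limit, 4 SD under the median of all tested compounds, cut at about 3.7% in these data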;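 note: PTEN knockout HCT116 line with beta catenin targeted HCT116 as companion control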
# HCT116 bCat-KO – beta-catenin-lacking colon tumor cell growth suppression. HCT116 beta-catenin knockout viability, CellTiter-Glo, 60 h; active compounds read low. 140,000 tested, 1.5% active. viability, % at 10 µM. AID 818;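 active = viability at or under a set limit, the compound median less 4 SD, cut at about 6% in these data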;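 note: 0% = Hyamine 1622 control at 20 µM and 100% = untreated cell control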
# Lmaj promast – Leishmania major promastigote growth inhibition; Leishmania major promastigotes, resazurin fluorescence viability; inhibition, % at 10 µM; 200,000 tested, 9% active; in the data active = inhibition above about 50%;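 note: promastigotes grown with compound for 44 hours at 28 °C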
# Starred values were filed as active, the others as inactive; . = no result shown.
SMILES,Insulin prom inh,p97 ATPase inh,ROMK mod,HCT116 PTEN-null,HCT116 bCat-KO,Lmaj promast
COc1ccc(CCNC(=O)CC2SC(N)=NC2=O)cc1OC (centres undefined),33,1,1.1,.,.,-2
Cc1ccc(S(=O)(=O)N(C)C)cc1NC(=O)COC(=O)CCC(=O)c1cccs1,11,0,0.46,.,.,2
O=C(N/N=C/c1ccc2c(c1)OCO2)C1COc2ccccc2O1 (centres undefined),.,0,-0.58,71,81,27
CCOC(=O)c1sc(NC(=O)Nc2ccc(Cl)cc2)cc1C,22,6,.,5,5.2*,89*
CC(=O)Nc1ccc(OCC(=O)N2CCC(Cc3ccccc3)CC2)cc1,-43,-5,-0.021,.,.,4
COc1ccc(C)cc1NC(=O)c1ccccc1NS(=O)(=O)c1ccc(Cl)s1,.,-3,-3.7*,.,.,8
O=C(N/N=C\c1cc(Br)cs1)C1COc2ccccc2O1 (centres undefined),42,6,.,37,31,53*
C=CCn1c(=O)/c(=C2/Sc3ccccc3N2CC)s/c1=C1/C(=O)NN=C1C,-388,0,0.018,.,.,97*
CCOC(=O)NC(=O)C(/C=N/c1sccc1C(=O)OC)=C(\C)O,.,7,0.33,.,.,-2
CC1C/C(=N/Nc2ccc([N+](=O)[O-])cc2[N+](=O)[O-])CC(C)(C)C1 (centres undefined),0,1,.,81,80,2
CCOc1ccc(-n2cc(C(=O)Nc3ccc(Cl)cn3)c3cc(OC)c(OC)cc3c2=O)cc1,-26,3,2.2,84,92,-7
OCCNc1nc(Nc2cccc(O)c2)nc2ccccc12,.,10,.,.,.,.
C=CCn1cc(/C=N\NC(=O)c2cc3c(ccc4ccccc43)o2)c2ccccc21,-36,-3,.,64,66,100*
CCOC(=O)N/N=C\c1ccc([N+](=O)[O-])o1,-13,1,.,26,20,98*
CCc1cccc(NC(=O)Cn2cc(C=O)c3ccccc32)c1,53,4,0.97,.,.,14
COc1ccc(OCC(=O)Nc2ccc3nc(C)sc3c2)cc1,-43,1,0.062,.,.,-3
COc1ccc(/C=C/C(=O)NCCN=C2NS(=O)(=O)c3ccccc32)cc1,.,6,.,.,.,-6
O=C(O)c1cccc(S(=O)(=O)N2CCCC2)c1,17,3,.,102,97,-3
CC(C)[C@H](NC(=O)[C@H](CCCN=C(N)N)NC(=O)NC(Cc1ccccc1)C(=O)O)C(=O)NC(C=O)CCCN=C(N)N (some centres undefined),41,1,.,103,98,82*
CCN1CCN(C(=O)Cn2cnc3sc(C)c(S(=O)(=O)N4CCN(c5ncccn5)CC4)c3c2=O)CC1,.,1,0.041,.,.,3
Cc1cccc(NCC(=O)N/N=C/c2cccc(Br)c2)c1,3,2,0.35,.,.,-4
Cc1nc(CN2CCN(Cc3nc(C(c4ccccc4)c4ccccc4)no3)CC2)cs1,.,2,0.52,.,.,0
COc1ccccc1Oc1ccc(S(=O)(=O)N2CCCC2)cc1,38,0,.,83,74,99*
Cn1cc(CN2CCc3ccccc3C2)c2ccccc21,81*,-6,-0.33,90,88,15
COc1ccc(S(=O)(=O)N[C@@H](Cc2ccc(Cl)cc2)C(=O)N2CC[C@@]3(O)CCCC[C@H]3C2)cc1,-8,0,.,64,69,86*
SMILES,Insulin prom inh,p97 ATPase inh,ROMK mod,HCT116 PTEN-null,HCT116 bCat-KO,Lmaj promast
Cc1ccc(S(=O)(=O)Nc2csc(C)c2C(=O)O)cc1,.,0,.,.,.,.
Fc1ccc(-c2cc3nc4c(c(N5CCOCC5)n3n2)CCCC4)cc1,-29,1,-1.2,72,77,22
Cc1ccc2[nH]c(O)c(N=Nc3nc4ccccc4s3)c2c1,.,10,.,.,.,.
COc1ccc(C(=O)Oc2c(CN3CCOCC3)cc(Cl)c3cccnc23)cc1,-21,-10,.,3.1*,4.9*,97*
COc1ccc(NC(=O)c2ccc(-c3ccccc3Cl)o2)cc1,19,4,1.1,96,92,0
Cc1ccc(CNC(=O)c2ccc(OCC3CCCO3)cc2)cc1 (centres undefined),19,-3,0.49,102,104,68*
Cc1cccn2c(=O)c(C=O)c(Sc3ncccn3)nc12,28,5,.,.,.,-3
Cn1cnnc1SC1c2cccc3cccc(c23)C1NS(=O)(=O)c1ccc(Cl)cc1 (centres undefined),-19,5,-0.26,88,78,53*
CCCCNC(=S)N(C)/N=C/c1sc(N2CCCCC2)nc1-c1cccs1,-18,-6,.,82,80,96*
COc1cc(Nc2nc(-c3ccccc3)c3cc(C)ccc3n2)cc(OC)c1OC,.,-3,0.033,45,72,61*
CCC(CC)C(=O)OCC(=O)Nc1cc(OC)c([N+](=O)[O-])cc1C,64*,-3,-0.19,87,98,4
O=C(Nc1ccccc1)C1=C[C@@H](c2ccccc2)C[C@@H](OCc2ccc(CO)cc2)O1,.,2,.,.,.,30
COc1ccc(Nc2nnc(Cc3ccccc3)c(=O)[nH]2)c(OC)c1,86*,2,-0.63,99,105,-3
CCCCNC(=O)CSc1nc2cc3c(cc2c(=O)n1Cc1ccco1)OCO3,-5,3,-0.64,.,.,5
COc1ccc(NC(=S)N(CCN2CCOCC2)Cc2cc3cc4c(cc3[nH]c2=O)OCCO4)cc1,.,-4,-0.45,.,.,14
Cc1cccc(OCCCn2ccnc2)c1,47,2,-0.093,93,94,98*
CCc1nnc(NC(=O)CSc2nc3c(C)cccc3[nH]2)s1,-21,4,-0.032,105,103,-8
Cc1occc1C(=O)N=Nc1c(O)n(C)c2ccccc12,-4,3,0.22,58,64,71*
C/C(=N/NC(=O)CN1CCN(Cc2ccccc2Cl)CC1)c1ccncc1,.,-4,.,87,87,1
CCCC(O)(c1ccc(Cl)cc1)C(CN1CCOCC1)c1ccccc1 (centres undefined),.,-1,.,55,51,73*
Cc1ccc(C(=O)NC(=S)Nc2ccc(CN3CCCCC3)cc2)c(C)c1,.,0,-0.25,.,.,73*
COCCN1Cc2cccc(C(=O)Nc3ccc(S(=O)(=O)N4CCOCC4)cc3)c2C1=O,.,4,-0.046,.,.,0
O=C(N=Nc1c(O)n(Cc2ccccc2)c2ccccc12)c1ccc(O)cc1,21,-7,0.19,46,59,91*
O=C(CSc1nnc(-c2ccccc2)c(-c2ccccc2)n1)NC1CCS(=O)(=O)C1 (centres undefined),.,4,-0.19,.,.,-6
CCC1CCCCN1CCNC(=O)C1CCN(S(=O)(=O)c2c(C)noc2C)CC1 (centres undefined),19,-3,-0.094,105,99,77*
